# Hit rate of the full screen: of about 94,000 compounds, about 6,200 (6.6%) were called active. A call without a number means that no potency is given here. Inconclusive results (about 31%) are left out. This is one part of a sample in which actives are shown more often than they occur. Calls come from the whole dose curve; as a rule, active = well fitted inhibition curve with a large enough effect; inconclusive = small, poorly fitted or top-dose-only effect; inactive = flat fitted curve, though single readings scatter.
# Experiment: Cytotoxic Profiling in HEK 293 Cell Line of Diverse Libraries Using Quantitative High-Throughput Screening; note: nearly all actives have a fitted effect of over 60% in size
# Conditions: HEK 293 viability, ATP luminescence (CellTiter-Glo), 48-72 h; series mostly up to 115 µM
# Procedure, shortened: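 qHTS cytotoxicity; HEK 293, 250 cells/well; compound pinned; 48 or 72 hr, 37 degree Celsius, 5% CO2, 95% humidity; CellTiter-Glo, 10 min RT; luminescence (ATP).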
# Potency is the fitted concentration of half-maximal effect.
row,SMILES,Potency
1,COc1ccc([C@@H](NC(=O)Cc2c(F)cccc2Cl)C2CC(O)C2)cn1 (some centres not stated),inactive
2,O=C(NCc1ccccc1)[C@@H]1Cc2nc[nH]c2CN1Cc1cccc(OC(F)(F)F)c1,70.8 µM (active)
3,COc1cccc(-c2cc(C(=O)N3CCN(C(C)=O)CC3)c3cnn(C)c3n2)c1,inactive
4,COCCNC(=O)[C@@H]1C[C@H](Oc2ccccc2)CN1C(=O)C1(c2ccccc2)CC1,inactive
5,CC(C)CC(=O)N1CCN(c2nnc3ccccn23)CC1,inactive
6,COc1ccc(NC(=O)N2C[C@@H](F)C[C@H]2C(=O)N2CCCCC2)c(C)c1,inactive
7,CNC(=O)N1CCCC1c1nc(C2CN(C(=O)c3nccn3C)C2)no1 (configuration not stated),inactive
8,COc1ccc(Nc2ccnc(N3CCC(C(=O)N4CCN(C(C)=O)CC4)CC3)n2)cc1,inactive
9,CN1C(=O)CC[C@]2(C(=O)NCc3ccc4c(c3)OCO4)CCCC[C@@H]12,inactive
10,Cc1nc(-c2ccccc2OC2CN(S(=O)(=O)c3cn(C)cn3)C2)no1,inactive
11,CO[C@H]1C(=O)N(C2CCN(S(=O)(=O)c3c(C)nn(C)c3C)CC2)[C@H]1c1ccncc1,inactive
12,N#Cc1ccc(CN2C[C@@H]3C[C@H]2C(=O)Nc2ccccc2O3)cc1,inactive
13,CC(C)(Oc1nn(Cc2cccc(Cl)c2)c2ccccc12)C(=O)Nc1cccnc1,35.5 µM (active)
14,COc1cccc(CC(=O)NCCC2CCN(C(=O)Nc3ccc(C)cc3)CC2)c1,inactive
15,COc1ccc(CNC(=O)C[C@@H]2CCNC[C@@H]2Cc2cc(-c3ccc(C(C)(C)C)cc3)on2)cc1OC,25.1 µM (active)
16,O=C(C1Cn2cccc2C(=O)N1Cc1ccccc1)N1CCOCC1 (configuration not stated),inactive
17,CC1CCN([C@@H]2[C@H](O)[C@H](CO)O[C@@H]2CNC(=O)Nc2ccccc2)CC1,inactive
18,CC1(C)[C@H](Cc2cc(-c3ccccc3)on2)C[C@@H]1NCC1CC1,100 µM (active)
19,Cc1nn2c(c1-c1ccccc1-c1ccccc1)N(CC1CC1)CCC2,2.82 µM (active)
20,COc1ccccc1N1CCN([C@@H]2[C@H](O)[C@H](CO)O[C@@H]2CNC(=O)c2ccc(F)c(Cl)c2)CC1,inactive
21,COc1ccc(CNC(=O)[C@@H]2CCC[C@@H](NCc3nccs3)CN(C)C(=O)C2)cc1,inactive
22,O=C1CC(c2nc(-c3ccc4nc[nH]c4c3)no2)CN1Cc1ccncc1 (configuration not stated),inactive
23,O=C(c1ccccc1F)N1CCCC2(CN[S+](=O)([O-])c3cccnc3N2)C1 (configuration not stated),inactive
24,COCC1(CNS(=O)(=O)c2ccc(F)cc2)C[C@@H](O)[C@@H](O)C1 (some centres not stated),inactive

row,SMILES,Potency
1,COc1ccc(CN2CCc3ncc(C(=O)NCCOc4ccccc4)n3CC2)cn1,inactive
2,O=C(C1CCC1)N1CCC(Oc2cccnc2)C1 (configuration not stated),inactive
3,NCC(=O)N1CCCC2(Cc3ccccc3CN2C(=O)c2cccc(Cl)c2)C1 (configuration not stated),70.8 µM (active)
4,Cc1ccc(C)c(NC(=O)Cn2nc3n(c2=O)CCCCC3)c1,inactive
5,O=C(NCCc1cnccn1)c1coc(COc2cccc(C(F)(F)F)c2)n1,inactive
6,COc1ccc(S(=O)(=O)N2CCc3c(C(=O)NCCc4ccccn4)cccc32)cc1,44.7 µM (active)
7,COc1ccc(CN2CCC[C@H]2c2nc(-c3ccc(N(C)C)nc3)no2)c(O)c1,inactive
8,CCNC(=O)c1noc(-c2ccc[nH]c2=O)n1,inactive
9,COc1ccc(OCC2CN(Cc3cccc(F)c3)[S+](=O)([O-])c3cccnc3O2)cc1 (configuration not stated),28.2 µM (active)
10,CC(C)(C)c1ccnc(N[C@H]2CO[C@H]3[C@@H]2OC[C@H]3OC(=O)Nc2cccc(C(F)(F)F)c2)n1,39.8 µM (active)
11,CCN(CCn1cccn1)Cc1cnc(S(=O)(=O)Cc2ccccc2)n1CC(C)C,inactive
12,O=C1N[C@H](CC(=O)N2CCN(Cc3ccccc3)CC2)C(=O)Nc2ccccc21,inactive
13,COc1ccc(CC(=O)N2CCC(Cc3nc(C(C)C)no3)CC2)cc1Cl,inactive
14,CS(=O)(=O)N1CCC(C2CCN(C(=O)Cc3cccs3)C2)CC1 (configuration not stated),inactive
15,COCc1nc2nccc(-c3ccccc3)n2n1,inactive
16,CC1=C[C@@H](CNC(C)C)[C@H](C(C)C)C[C@H]1Cc1nnc(-c2ccc(N(C)C)cc2)o1,31.6 µM (active)
17,O=C(C1CCCN(Cc2cccc(-c3ccc(F)cc3F)c2)C1)N1CCCCC1 (configuration not stated),31.6 µM (active)
18,O=C(c1ccn[nH]1)N1CCC[C@H](n2c(=O)n(CC3CC3)c3cccnc32)C1,inactive
19,CC1(c2ccccc2)N(Cc2ccccc2F)C(=O)OC12CCN(Cc1c[nH]c3ccccc13)CC2 (configuration not stated),20 µM (active)
20,COc1ccc(C(=O)N2CCCC2C(=O)N2CCCC2c2nc3ccncc3[nH]2)cc1 (configuration not stated),inactive
21,CCOCC(=O)N[C@@H]1c2ccccc2C2(CCNCC2)[C@H]1OC,inactive
22,O=C(C1CC1)N1CCC2(CC1)C(=O)NCN2Cc1ccc(Cl)cc1,inactive
23,COc1ccc(C(=O)N2CCC([C@@H]3CNC[C@H]3CO)CC2)cc1OC,inactive
